# Assay results from paper PMC7862700, “An all-to-all approach to the identification of sequence-specific readers for epigenetic DNA modifications on cytosine”.
# Tests used:
# Assay in all cases: DAPPL (digital affinity profiling via proximity ligation, sequencing); 10 mM Tris-HCl pH 7.5, 50 mM NaCl, 1 mM DTT, 4% glycerol, room temperature, 30 min; GST-TFs on glutathione beads, 16-mer random dsDNA library, 0.1% formaldehyde crosslink after washing; high values mean tight binding
# [1] = target: T1, FLI1 (Homo sapiens, UniProt Q01543 1-452); settings: protein: recombinant; tags: N-terminal GST; dsDNA, one strand shown
# T1 sequence: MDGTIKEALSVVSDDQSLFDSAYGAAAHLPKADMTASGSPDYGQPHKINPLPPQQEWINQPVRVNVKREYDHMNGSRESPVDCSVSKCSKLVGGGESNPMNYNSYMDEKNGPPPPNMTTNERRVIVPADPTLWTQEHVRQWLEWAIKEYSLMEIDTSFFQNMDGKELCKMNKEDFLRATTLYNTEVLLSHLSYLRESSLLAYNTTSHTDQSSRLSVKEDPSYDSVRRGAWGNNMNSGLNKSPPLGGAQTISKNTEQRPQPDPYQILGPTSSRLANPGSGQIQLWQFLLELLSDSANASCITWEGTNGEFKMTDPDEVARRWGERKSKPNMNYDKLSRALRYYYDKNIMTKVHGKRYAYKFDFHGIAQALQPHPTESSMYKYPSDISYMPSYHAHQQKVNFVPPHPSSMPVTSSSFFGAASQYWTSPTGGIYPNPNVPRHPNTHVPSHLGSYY
# In short: (§1)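 In yeast, human transcription factors were expressed with a GST fusion, then pulled down on glutathione beads and given DNA barcodes. Pooled with a tag-only sample, they were exposed to 200 nmole of a 16-mer random double-stranded DNA library (Tris/NaCl/DTT/glycerol buffer, room temperature, 30 min), washed, crosslinked with 0.1% formaldehyde, proximity-ligated using BsaI/T4 ligase for 1 h at 37 °C, PCR-amplified and read on an Illumina NextSeq500. Each hexamer's frequency of reads for a factor, divided by the matching frequency for the tag-only sample, gives the binding signal.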
# [2] = target: T2, ELK1 (Homo sapiens, UniProt P19419 1-428); settings: protein: recombinant; tags: N-terminal GST; dsDNA, one strand shown
# T2 sequence: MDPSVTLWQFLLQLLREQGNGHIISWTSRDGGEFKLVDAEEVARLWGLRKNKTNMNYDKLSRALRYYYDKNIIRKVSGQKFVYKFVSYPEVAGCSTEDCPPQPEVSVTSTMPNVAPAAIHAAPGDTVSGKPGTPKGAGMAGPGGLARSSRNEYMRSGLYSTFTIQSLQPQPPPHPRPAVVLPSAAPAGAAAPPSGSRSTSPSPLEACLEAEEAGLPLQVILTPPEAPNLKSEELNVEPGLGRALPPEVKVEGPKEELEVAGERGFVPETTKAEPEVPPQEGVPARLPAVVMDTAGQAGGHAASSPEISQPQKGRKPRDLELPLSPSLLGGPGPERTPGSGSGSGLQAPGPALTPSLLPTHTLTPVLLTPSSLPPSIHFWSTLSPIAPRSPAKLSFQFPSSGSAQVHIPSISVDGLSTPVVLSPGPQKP
# In short: as §1
# [3] = target: T3, GABPA (Homo sapiens, UniProt Q06546 1-454); settings: protein: recombinant; tags: N-terminal GST; dsDNA, one strand shown
# T3 sequence: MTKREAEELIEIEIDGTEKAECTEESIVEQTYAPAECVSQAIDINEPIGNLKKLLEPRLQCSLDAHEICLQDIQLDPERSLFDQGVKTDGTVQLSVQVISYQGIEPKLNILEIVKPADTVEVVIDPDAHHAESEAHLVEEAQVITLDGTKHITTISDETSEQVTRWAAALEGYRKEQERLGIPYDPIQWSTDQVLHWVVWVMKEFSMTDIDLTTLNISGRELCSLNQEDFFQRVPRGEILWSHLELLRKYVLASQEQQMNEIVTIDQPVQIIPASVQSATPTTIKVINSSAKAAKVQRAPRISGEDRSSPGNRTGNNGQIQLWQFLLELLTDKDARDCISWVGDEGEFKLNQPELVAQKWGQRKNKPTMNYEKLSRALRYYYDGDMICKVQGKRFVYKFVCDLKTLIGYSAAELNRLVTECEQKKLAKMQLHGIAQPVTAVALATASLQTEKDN
# In short: as §1
# [4] = target: T4, ERG (Homo sapiens, UniProt P11308 1-479); settings: protein: recombinant; tags: N-terminal GST; dsDNA, one strand shown
# T4 sequence: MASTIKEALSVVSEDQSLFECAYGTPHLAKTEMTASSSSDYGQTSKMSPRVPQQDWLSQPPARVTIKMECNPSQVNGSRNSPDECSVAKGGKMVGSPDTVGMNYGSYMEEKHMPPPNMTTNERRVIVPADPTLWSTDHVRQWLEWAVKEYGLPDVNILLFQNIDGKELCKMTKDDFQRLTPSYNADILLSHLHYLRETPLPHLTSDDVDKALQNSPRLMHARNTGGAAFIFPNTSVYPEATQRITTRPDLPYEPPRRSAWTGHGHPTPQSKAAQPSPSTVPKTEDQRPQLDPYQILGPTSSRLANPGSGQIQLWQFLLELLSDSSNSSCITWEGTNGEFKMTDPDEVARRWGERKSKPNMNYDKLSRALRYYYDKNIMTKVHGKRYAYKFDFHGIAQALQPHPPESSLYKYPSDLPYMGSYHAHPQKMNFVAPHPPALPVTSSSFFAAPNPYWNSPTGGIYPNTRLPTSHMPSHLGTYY
# In short: as §1
# [5] = target: ELF1 (Homo sapiens, UniProt P32519 1-619); settings: protein: recombinant; tags: N-terminal GST; dsDNA, one strand shown
# In short: as §1
# [6] = target: T5, EHF (Homo sapiens, UniProt Q9NZC4 1-300); settings: protein: recombinant; tags: N-terminal GST; dsDNA, one strand shown
# T5 sequence: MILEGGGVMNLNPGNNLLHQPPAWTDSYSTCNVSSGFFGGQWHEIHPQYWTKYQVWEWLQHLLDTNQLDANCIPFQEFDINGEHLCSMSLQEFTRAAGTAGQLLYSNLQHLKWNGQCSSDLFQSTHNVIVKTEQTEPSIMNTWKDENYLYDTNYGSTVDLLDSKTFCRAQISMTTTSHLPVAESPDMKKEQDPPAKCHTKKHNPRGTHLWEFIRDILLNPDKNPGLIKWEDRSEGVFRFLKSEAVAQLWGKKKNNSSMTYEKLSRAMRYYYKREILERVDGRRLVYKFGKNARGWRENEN
# In short: as §1
# [7] = target: SPI1 (Homo sapiens, UniProt P17947 1-270); settings: protein: recombinant; tags: N-terminal GST; dsDNA, one strand shown
# In short: as §1
# [8] = target: SPIB (Homo sapiens, UniProt Q01892 1-262); settings: protein: recombinant; tags: N-terminal GST; dsDNA, one strand shown
# In short: as §1
# [9] = target: T6, ELK3 (Homo sapiens, UniProt P41970 1-407); settings: protein: recombinant; tags: N-terminal GST; dsDNA, one strand shown
# T6 sequence: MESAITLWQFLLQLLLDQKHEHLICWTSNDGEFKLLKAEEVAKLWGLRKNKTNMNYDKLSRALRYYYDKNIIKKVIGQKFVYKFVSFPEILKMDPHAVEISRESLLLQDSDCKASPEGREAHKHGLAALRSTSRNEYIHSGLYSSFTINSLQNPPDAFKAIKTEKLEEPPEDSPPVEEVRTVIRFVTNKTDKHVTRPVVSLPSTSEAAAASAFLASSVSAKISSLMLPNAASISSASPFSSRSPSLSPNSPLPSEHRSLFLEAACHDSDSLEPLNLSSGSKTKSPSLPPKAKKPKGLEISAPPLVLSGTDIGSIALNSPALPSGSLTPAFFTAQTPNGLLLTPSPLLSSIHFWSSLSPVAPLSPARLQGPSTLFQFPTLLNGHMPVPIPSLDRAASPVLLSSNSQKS
# In short: as §1
# [10] = target: T7, FEV (Homo sapiens, UniProt Q99581 1-238); settings: protein: recombinant; tags: N-terminal GST; dsDNA, one strand shown
# T7 sequence: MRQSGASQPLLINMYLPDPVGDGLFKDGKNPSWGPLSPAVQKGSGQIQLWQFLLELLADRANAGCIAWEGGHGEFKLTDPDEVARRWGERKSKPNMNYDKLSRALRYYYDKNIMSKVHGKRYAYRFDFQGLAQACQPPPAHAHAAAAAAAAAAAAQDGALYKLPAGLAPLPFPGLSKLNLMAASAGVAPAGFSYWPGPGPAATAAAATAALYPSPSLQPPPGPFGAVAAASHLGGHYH
# In short: as §1
# [11] = target: ETV5 (Homo sapiens, UniProt P41161 1-510); settings: protein: recombinant; tags: N-terminal GST; dsDNA, one strand shown
# In short: as §1
# [12] = target: HSF1 (Homo sapiens, UniProt Q00613 1-529); settings: protein: recombinant; tags: N-terminal GST; chain copies: 3; dsDNA, one strand shown
# In short: as §1
# [13] = target: T8, SPIC (Homo sapiens, UniProt Q8N5J4 1-248); settings: protein: recombinant; tags: N-terminal GST; dsDNA, one strand shown
# T8 sequence: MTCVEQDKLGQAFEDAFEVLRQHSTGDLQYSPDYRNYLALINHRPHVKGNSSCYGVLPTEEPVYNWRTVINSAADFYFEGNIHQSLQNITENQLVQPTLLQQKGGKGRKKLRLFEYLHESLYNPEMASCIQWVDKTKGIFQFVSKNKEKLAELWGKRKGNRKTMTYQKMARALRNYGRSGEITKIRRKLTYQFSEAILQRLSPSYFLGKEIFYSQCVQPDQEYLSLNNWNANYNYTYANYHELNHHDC
# In short: as §1
# [14] = target: ELF4 (Homo sapiens, UniProt Q99607 1-663); settings: protein: recombinant; tags: N-terminal GST; dsDNA, one strand shown
# In short: as §1
# [15] = target: T9, ELK4 (Homo sapiens, UniProt P28324-2 1-405); settings: protein: recombinant; tags: N-terminal GST; dsDNA, one strand shown
# T9 sequence: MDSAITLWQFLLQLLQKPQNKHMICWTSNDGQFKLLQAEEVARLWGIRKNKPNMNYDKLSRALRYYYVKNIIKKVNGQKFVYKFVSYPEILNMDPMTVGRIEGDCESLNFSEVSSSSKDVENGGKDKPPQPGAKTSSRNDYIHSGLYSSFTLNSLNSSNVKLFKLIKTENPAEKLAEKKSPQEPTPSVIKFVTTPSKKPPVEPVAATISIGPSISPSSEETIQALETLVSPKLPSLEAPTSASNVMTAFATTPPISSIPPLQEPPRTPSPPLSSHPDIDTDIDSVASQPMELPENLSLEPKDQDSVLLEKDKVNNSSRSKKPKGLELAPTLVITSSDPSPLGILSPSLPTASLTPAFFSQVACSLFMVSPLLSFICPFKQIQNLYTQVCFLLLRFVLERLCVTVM
# In short: as §1
# [16] = target: T10, ETV2 (Homo sapiens, UniProt O00321 1-342); settings: protein: recombinant; tags: N-terminal GST; dsDNA, one strand shown
# T10 sequence: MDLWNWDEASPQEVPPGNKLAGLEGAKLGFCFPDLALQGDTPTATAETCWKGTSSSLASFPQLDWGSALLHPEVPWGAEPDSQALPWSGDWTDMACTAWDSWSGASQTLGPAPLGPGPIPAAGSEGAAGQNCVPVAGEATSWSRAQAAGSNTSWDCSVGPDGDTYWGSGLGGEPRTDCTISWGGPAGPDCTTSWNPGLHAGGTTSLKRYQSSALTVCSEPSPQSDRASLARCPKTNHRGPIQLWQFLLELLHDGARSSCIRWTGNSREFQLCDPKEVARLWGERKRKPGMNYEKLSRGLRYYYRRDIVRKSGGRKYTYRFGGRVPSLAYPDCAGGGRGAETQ
# In short: as §1
# [17] = target: T11, ELF3 (Homo sapiens, UniProt P78545 1-371); settings: protein: recombinant; tags: N-terminal GST; dsDNA, one strand shown
# T11 sequence: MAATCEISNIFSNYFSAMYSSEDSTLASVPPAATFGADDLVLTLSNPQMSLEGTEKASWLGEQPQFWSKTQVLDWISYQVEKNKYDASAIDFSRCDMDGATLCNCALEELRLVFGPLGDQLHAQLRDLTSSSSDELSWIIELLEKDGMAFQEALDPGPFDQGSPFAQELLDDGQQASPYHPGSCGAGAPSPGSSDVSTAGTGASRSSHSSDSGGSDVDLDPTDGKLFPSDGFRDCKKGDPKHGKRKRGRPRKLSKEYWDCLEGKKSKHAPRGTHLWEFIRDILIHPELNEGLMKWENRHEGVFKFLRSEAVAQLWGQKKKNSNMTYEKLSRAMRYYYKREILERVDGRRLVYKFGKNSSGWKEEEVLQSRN
# In short: as §1
# [18] = target: CRX (Homo sapiens, UniProt O43186 1-299); settings: protein: recombinant; tags: N-terminal GST; dsDNA, one strand shown
# In short: as §1
# [19] = target: ETV1 (Homo sapiens, UniProt P50549 1-477); settings: protein: recombinant; tags: N-terminal GST; dsDNA, one strand shown
# In short: as §1
# ETV1, sequence (P50549 whole entry): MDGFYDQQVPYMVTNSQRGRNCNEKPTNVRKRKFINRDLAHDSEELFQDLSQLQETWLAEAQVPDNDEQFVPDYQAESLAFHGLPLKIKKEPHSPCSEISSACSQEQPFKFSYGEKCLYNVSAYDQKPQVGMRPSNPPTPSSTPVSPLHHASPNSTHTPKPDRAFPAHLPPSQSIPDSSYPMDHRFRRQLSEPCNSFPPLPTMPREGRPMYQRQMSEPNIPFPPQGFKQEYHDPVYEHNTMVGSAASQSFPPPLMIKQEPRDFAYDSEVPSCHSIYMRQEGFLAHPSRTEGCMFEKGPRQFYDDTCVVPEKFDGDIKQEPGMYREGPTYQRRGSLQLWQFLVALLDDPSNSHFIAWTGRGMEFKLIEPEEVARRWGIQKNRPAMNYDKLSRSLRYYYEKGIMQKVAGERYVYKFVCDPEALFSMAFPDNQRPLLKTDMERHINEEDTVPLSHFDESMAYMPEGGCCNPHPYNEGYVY
# CRX, sequence (O43186 whole entry): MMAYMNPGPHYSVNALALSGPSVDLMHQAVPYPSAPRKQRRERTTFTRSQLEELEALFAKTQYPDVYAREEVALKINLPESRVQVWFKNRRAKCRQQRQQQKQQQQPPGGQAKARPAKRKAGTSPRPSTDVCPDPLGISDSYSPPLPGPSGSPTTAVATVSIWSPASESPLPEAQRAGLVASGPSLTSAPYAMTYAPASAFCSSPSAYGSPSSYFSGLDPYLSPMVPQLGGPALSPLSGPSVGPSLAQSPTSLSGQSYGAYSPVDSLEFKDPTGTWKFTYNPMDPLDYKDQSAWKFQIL
# ELF4, sequence (Q99607 whole entry): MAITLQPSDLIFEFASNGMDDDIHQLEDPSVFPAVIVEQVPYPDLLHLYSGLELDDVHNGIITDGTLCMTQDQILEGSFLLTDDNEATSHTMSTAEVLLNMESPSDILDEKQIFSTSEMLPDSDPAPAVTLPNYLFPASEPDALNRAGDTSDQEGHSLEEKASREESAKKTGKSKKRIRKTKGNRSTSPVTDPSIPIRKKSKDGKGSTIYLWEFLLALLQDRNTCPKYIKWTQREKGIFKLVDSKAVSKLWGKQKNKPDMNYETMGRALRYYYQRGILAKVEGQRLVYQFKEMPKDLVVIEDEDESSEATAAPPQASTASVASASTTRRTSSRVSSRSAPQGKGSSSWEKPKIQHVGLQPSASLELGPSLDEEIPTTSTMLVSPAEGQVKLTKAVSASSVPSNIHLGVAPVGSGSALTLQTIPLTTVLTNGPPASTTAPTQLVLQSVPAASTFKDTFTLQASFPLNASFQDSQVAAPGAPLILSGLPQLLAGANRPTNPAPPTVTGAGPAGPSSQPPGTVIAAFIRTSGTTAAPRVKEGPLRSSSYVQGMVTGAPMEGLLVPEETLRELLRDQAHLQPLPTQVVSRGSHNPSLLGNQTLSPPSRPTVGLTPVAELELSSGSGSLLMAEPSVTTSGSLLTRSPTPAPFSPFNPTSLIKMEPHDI
# ETV5, sequence (P41161 whole entry): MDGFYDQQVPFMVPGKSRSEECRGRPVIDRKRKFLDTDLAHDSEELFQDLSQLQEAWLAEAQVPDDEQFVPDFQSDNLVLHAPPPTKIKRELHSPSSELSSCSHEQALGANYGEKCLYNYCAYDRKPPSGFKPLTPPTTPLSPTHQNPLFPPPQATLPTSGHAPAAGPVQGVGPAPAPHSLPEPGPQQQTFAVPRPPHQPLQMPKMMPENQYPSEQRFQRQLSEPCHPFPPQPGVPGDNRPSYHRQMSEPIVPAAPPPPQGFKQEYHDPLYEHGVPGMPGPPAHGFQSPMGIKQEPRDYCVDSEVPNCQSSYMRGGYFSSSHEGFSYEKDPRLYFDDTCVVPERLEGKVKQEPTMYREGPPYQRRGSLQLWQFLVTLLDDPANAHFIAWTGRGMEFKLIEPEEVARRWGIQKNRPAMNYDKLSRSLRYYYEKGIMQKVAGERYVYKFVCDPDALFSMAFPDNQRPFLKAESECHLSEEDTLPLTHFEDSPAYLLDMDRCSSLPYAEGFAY
# ELF1, sequence (P32519 whole entry): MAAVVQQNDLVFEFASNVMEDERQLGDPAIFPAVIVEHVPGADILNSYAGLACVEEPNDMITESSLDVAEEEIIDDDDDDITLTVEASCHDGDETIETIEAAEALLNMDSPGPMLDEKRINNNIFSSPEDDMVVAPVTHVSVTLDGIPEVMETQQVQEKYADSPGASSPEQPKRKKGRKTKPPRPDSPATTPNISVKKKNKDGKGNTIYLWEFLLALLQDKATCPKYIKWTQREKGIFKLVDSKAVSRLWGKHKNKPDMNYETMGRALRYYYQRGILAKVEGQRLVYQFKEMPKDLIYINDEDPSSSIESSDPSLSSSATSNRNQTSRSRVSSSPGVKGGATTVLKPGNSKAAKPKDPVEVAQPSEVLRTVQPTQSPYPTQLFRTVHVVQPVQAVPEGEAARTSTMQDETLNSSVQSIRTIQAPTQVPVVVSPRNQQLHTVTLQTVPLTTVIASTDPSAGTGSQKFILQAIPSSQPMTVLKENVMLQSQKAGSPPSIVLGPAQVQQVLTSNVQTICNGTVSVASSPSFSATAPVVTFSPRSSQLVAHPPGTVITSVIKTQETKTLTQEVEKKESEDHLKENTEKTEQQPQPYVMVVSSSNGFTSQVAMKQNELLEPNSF
# SPIB, sequence (Q01892 whole entry): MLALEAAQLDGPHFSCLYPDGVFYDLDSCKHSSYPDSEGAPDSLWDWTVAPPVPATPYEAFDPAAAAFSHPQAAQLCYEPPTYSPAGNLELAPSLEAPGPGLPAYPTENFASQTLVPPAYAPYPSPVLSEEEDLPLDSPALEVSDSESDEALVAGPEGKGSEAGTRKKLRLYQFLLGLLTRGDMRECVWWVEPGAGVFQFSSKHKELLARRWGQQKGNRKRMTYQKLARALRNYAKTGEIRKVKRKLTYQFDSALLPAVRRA
# HSF1, sequence (Q00613 whole entry): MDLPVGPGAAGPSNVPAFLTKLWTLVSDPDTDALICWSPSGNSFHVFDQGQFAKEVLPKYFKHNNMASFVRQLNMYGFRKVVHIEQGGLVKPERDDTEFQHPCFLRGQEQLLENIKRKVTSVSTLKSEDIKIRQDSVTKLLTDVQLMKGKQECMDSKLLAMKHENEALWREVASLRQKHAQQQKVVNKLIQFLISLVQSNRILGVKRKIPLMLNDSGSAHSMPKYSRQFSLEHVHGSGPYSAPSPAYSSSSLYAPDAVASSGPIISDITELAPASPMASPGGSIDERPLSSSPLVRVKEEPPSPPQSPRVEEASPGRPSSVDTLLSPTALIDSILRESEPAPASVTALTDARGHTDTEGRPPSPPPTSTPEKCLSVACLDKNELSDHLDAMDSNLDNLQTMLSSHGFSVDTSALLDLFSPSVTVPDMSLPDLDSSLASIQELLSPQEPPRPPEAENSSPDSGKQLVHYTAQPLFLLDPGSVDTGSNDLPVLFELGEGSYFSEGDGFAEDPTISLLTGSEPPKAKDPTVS
sequence,measurement,setting,value
CTTCAA,binding signal,[1],"1.44 fold enrichment (6-mer frequency, TF over GST control)"
same,binding signal,[2],"1.35 fold enrichment (6-mer frequency, TF over GST control)"
same,binding signal,[3],"1.35 fold enrichment (6-mer frequency, TF over GST control)"
same,binding signal,[4],"1.28 fold enrichment (6-mer frequency, TF over GST control)"
same,binding signal,[5],"1.4 fold enrichment (6-mer frequency, TF over GST control)"
same,binding signal,[6],"1.26 fold enrichment (6-mer frequency, TF over GST control)"
same,binding signal,[7],"1.27 fold enrichment (6-mer frequency, TF over GST control)"
same,binding signal,[8],"1.4 fold enrichment (6-mer frequency, TF over GST control)"
same,binding signal,[9],"1.13 fold enrichment (6-mer frequency, TF over GST control)"
same,binding signal,[10],"1.33 fold enrichment (6-mer frequency, TF over GST control)"
same,binding signal,[11],"1.28 fold enrichment (6-mer frequency, TF over GST control)"
same,binding signal,[12],"1.38 fold enrichment (6-mer frequency, TF over GST control)"
same,binding signal,[13],"1.32 fold enrichment (6-mer frequency, TF over GST control)"
same,binding signal,[14],"1.29 fold enrichment (6-mer frequency, TF over GST control)"
same,binding signal,[15],"1.52 fold enrichment (6-mer frequency, TF over GST control)"
same,binding signal,[16],"1.46 fold enrichment (6-mer frequency, TF over GST control)"
same,binding signal,[17],"1.37 fold enrichment (6-mer frequency, TF over GST control)"
same,binding signal,[18],"1.22 fold enrichment (6-mer frequency, TF over GST control)"
same,binding signal,[19],"1.36 fold enrichment (6-mer frequency, TF over GST control)"
